PubChem BioAssay AID1645860 (Buhrlage Lab, Dana-Farber Cancer Institute and Novartis …, 2021)
The campaign covered roughly 47,000 compounds. About 2,500 (5.3%) were called active. For the sample, actives were picked, then their nearest neighbours and some compounds at random. Values without a mark were called inactive. Cut-off read from the data, not from the text of the source: active = inhibition above about 30%; inactive = the rest.

biological target: Ubiquitin carboxyl-terminal hydrolase 30 (Homo sapiens) (UniProt Q70CQ3); assay: inhibitors of human USP30 deubiquitinase (AID 1645860); conditions: purified USP30, Ub-rhodamine cleavage fluorescence; at 25 µM; active compounds read high
Sequence (Q70CQ3 whole entry, looked up): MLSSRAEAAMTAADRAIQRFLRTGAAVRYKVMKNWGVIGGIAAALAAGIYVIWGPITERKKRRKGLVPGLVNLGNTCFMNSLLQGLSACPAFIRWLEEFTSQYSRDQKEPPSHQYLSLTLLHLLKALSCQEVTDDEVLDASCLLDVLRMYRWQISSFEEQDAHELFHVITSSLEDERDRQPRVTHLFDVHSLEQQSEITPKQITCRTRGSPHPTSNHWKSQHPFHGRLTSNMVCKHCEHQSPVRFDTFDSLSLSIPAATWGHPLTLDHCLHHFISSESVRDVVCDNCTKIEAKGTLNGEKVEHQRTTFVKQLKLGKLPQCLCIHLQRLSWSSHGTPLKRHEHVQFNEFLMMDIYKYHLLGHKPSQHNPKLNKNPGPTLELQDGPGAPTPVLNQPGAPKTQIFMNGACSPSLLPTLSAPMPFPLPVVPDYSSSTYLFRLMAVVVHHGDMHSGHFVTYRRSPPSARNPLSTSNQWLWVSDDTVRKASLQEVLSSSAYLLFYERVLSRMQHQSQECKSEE

Row | Structure (SMILES) | inhibition
1 | CCN1CCCCC12Cc1ccccc1CN(S(C)(=O)=O)C2 (stereo unspecified) | 1.88%
2 | Cc1nn(-c2cccc(F)c2)c2c1c(C)c(CCC(=O)NCc1ccccn1)c(=O)n2C | 58.6% (active)
3 | COc1cc(Cl)ccc1-c1nc(-c2cccc(C(=O)N3CCCC3)c2)no1 | 16.1%
4 | COCc1ccc(C(=O)N2CCC3(CC2)CNC(=O)c2ccccc2O3)cc1 | 14.1%
5 | O=C(Nc1cc(=O)[nH]c2nc(CCc3ccccc3)nn12)c1ccc(F)cc1 | -74.9%
6 | Cc1ccc(Nc2nc(C(=O)NCCN3CCCCC3C)cc3occc23)cc1Cl (stereo unspecified) | -102%
7 | O=C(Nc1ccc(Cl)cc1)C1C2C=CC3(O2)C1C(=O)N(CCc1ccccc1Cl)C3C(=O)NC1CCCCC1 (stereo unspecified) | 29.8%
8 | Cc1ccc(CNC(=O)CCCn2c(=O)c3sccc3n(CC(=O)OCc3ccccc3)c2=O)cc1 | 70.7% (active)
9 | CC1(C)Cc2c(c(-c3ccco3)nc3sc4c(SCCCc5ccccc5)ncnc4c23)CO1 | 11.9%
10 | O=C(NC1CCCCC1)c1ccc2c(=O)nc3c(-c4ccccc4F)n[nH]n3c2c1 | -42.8%
11 | COc1ccccc1OCc1nc(C)c(C(C)=O)s1 | 6.92%
12 | Cc1ccc(-c2nc(-c3cccc(-c4ccnn4C)c3)no2)cc1 | 4.68%
13 | O=C1Nc2cc(C(=O)N3CCC4(CC3)OCCO4)ccc2N2C(=O)CCC12 (stereo unspecified) | 1.12%
14 | CCOc1ccccc1NC(=O)Nc1cc(-c2nc3ccccc3o2)ccc1OC | 58.5% (active)
15 | Nc1ccc(C(=O)OCC(=O)NC2CCCc3ccccc32)cc1[N+](=O)[O-] (stereo unspecified) | 31.6% (active)
16 | Cc1cc(-c2nnc(SCC(=O)Nc3ccc(Br)c(C)c3)n2N)n[nH]1 | 71.5% (active)
17 | CCCOc1ccc(C2Nc3ccccc3S(=O)(=O)N2Cc2ccccc2)cc1OCC (stereo unspecified) | 11%
18 | O=C([C@H]1CCCO1)N1C[C@H](OCc2cccnc2)[C@H]2COC[C@H]21 | 2.01%
19 | O=C(Nc1ccccc1)c1ccc2c(c1)OCCCO2 | 3.42%

Row | Structure (SMILES) | inhibition
20 | O=C(Cn1cc(SCc2cccc(F)c2)c2ccccc21)N1CCCCCC1 | 35.3% (active)
21 | O=C(NCC(=O)N1CCCc2ccccc21)c1cccc2[nH]ccc12 | 5.02%
22 | Cc1cc2oc(=O)cc(CN3CCN(Cc4ccccc4)CC3)c2cc1C | 3.27%
23 | Cc1nn(-c2ccccc2)c(C)c1S(=O)(=O)N1CCN(c2ccccn2)CC1 | -17.2%
24 | CN(c1ccccc1)c1nc(=O)n(CC(=O)Nc2ccc3c(c2)OCCO3)c2ccccc12 | 42.3% (active)
25 | O=C(C1CCOCC1)N1CCc2nc3ccccc3n2C(Cc2ccccc2)C1 (stereo unspecified) | 8.3%
26 | Cc1cc2oc(C(=O)Nc3ccc4c(c3)NC(=O)CO4)c(C)c2cc1Cl | 19.5%
27 | NC(=Nc1cccnc1)c1ccc2ccccc2n1 | 4.02%
28 | Cc1ccc(Cc2nc(CC(=O)Nc3ccc(F)cc3F)n[nH]2)cc1 | -1.22%
29 | CCOc1nc2cccnc2n(CC(=O)Nc2ccc(F)cc2F)c1=O | -13%
30 | O=C(Nc1ccc(Cl)cc1F)c1cc(-c2ccccn2)n[nH]1 | 12.6%
31 | O=C(NCCc1ccccc1)c1cc2c(s1)CS(=O)(=O)C2 | -21.6%
32 | Cc1ccc(-c2noc(-c3cccc(OCC(=O)N(C)C)c3)n2)cc1 | 53.1% (active)
33 | COc1ccc(-c2cc(C(F)F)n3ncc(C(=O)N(C)Cc4c(C)nn(C)c4C)c3n2)cc1 | -14.7%
34 | Cc1nc(Nc2ccc(NC(=O)c3ccco3)cc2)cc(N2CCCCC2)n1 | -38.5%
35 | Cc1c(Cl)cccc1NC(=O)CCn1cnc2ccccc2c1=O | 74% (active)
36 | COc1ccc(C2c3c(oc4ccccc4c3=O)C(=O)N2c2cc(C)on2)cc1 (stereo unspecified) | 23.7%
37 | O=C(COC(=O)c1ccc2[nH]c3c(c2c1)CCCC3)Nc1ccc(N2CCOCC2)cc1 | -55.7%
38 | O=C(NCc1ccccn1)C1CCCN(c2ccc(-c3ccccc3)nn2)C1 (stereo unspecified) | 23.1%

Row | Structure (SMILES) | inhibition
39 | COc1cccc(NC(=O)Cn2c(C)cc(C)c2-c2nc(C(C)C)no2)c1 | -10.3%
40 | CC1CCC(NC(=O)Cn2c(=O)[nH]c3ccccc3c2=O)CC1 (stereo unspecified) | 26.9%
41 | CC(C)NC(=O)CN1C(=O)CC(C)Sc2ccc(S(=O)(=O)N3CCCCC3)cc21 (stereo unspecified) | 86.3% (active)
42 | Cc1nc(N(C)C)cc(N2CCN(C(=O)Nc3ccc4c(c3)OCCO4)CC2)n1 | -13.9%
43 | O=C(CCC(=O)N(c1ccccc1)c1ccccc1)Nc1ccccc1 | -16.4%
44 | Cn1ncc2c1CCCN(C(=O)Cc1ccccc1F)C2 | 10.7%
45 | COCCn1cnc2c(-c3ccccc3)cn(CC(=O)NCc3ccc(F)cc3)c2c1=O | -1.66%
46 | O=C(Cn1c(=O)n(Cc2ccc3c(c2)OCO3)c(=O)c2cccnc21)Nc1ccc(F)cc1 | 21.5%
47 | Cc1ccc(Cn2cc(-c3noc(-c4ccccn4)n3)nn2)cc1 | 15%
48 | Cn1c(CCN2CCOCC2)nc2cc(NC(=O)c3ccco3)ccc21 | -0.464%
49 | CC(C)c1noc(-c2ccc(-n3cnc(C(=O)NC4CC4)c3)nc2)n1 | 1.32%
50 | Cc1cncc(C2CCCN(C(=O)CCc3cc(Cl)no3)C2)n1 (stereo unspecified) | -18.4%
51 | Cc1ccc(NC(=O)Cc2sc(Nc3ccc(C)cc3)nc2O)cc1 | 53.6% (active)
52 | CSc1cccc(NC(=O)CCn2c(=O)c3cccn3c3ccccc32)c1 | 32.6% (active)
53 | Cc1nc(C2CCN(C(=O)C(C)(C)C)CC2)cc(N2CC3(CCOCC3)OC2=O)n1 | 6.69%
54 | Cc1noc(C)c1CSc1ccccc1C(=O)N(C)Cc1ccc2c(c1)OCO2 | 25.1%
55 | CN1CCOc2cc(S(=O)(=O)N(C)Cc3ccccc3)ccc21 | 29.5%
56 | CC(C)(C)C(=O)Cn1c(=O)n(Cc2ccco2)c(=O)c2ccccc21 | 1.71%
